Source: the supplement of paper PMC9694430

Tests used:
Experiment in all cases: thermal shift delta Tm vs DMSO control; higher = stronger stabilization (binding)
Settings in all cases: 12.5 µM; protein concentration 2 µM
LOC_OS04G57630-cb004 = tested on: LOC_OS04G57630-cb004
Summary of the method: (§1)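 Heating from 25°C to 95°C at 0.05°C/s, fluorescence was recorded for 19.5 μl wells of 2 μM E. coli-expressed, purified rice kinase domain in 100 mM potassium phosphate pH 7.5, 150 mM NaCl, 10% glycerol and 5 × SYPRO Orange with compound in DMSO. Boltzmann fits gave melting temperatures for this differential scanning fluorimetry assay. The shift reported is the mean of three replicates against the DMSO-only protein.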

LOC_OS05G07850-cb002 = tested on: LOC_OS05G07850-cb002
Summary of the method: as §1

LOC_OS05G16824-cb004 = tested on: LOC_OS05G16824-cb004
Summary of the method: as §1

LOC_OS05G28520-cb001 = tested on: LOC_OS05G28520-cb001
Summary of the method: as §1

LOC_OS05G30820-cb001 = tested on: LOC_OS05G30820-cb001
Summary of the method: as §1

LOC_OS05G43570-cb004 = tested on: LOC_OS05G43570-cb004
Summary of the method: as §1

LOC_OS06G16330-cb003 = tested on: LOC_OS06G16330-cb003
Summary of the method: as §1

LOC_OS06G22820-cb001 = tested on: T1, LOC_OS06G22820-cb001
T1 sequence (whole entry): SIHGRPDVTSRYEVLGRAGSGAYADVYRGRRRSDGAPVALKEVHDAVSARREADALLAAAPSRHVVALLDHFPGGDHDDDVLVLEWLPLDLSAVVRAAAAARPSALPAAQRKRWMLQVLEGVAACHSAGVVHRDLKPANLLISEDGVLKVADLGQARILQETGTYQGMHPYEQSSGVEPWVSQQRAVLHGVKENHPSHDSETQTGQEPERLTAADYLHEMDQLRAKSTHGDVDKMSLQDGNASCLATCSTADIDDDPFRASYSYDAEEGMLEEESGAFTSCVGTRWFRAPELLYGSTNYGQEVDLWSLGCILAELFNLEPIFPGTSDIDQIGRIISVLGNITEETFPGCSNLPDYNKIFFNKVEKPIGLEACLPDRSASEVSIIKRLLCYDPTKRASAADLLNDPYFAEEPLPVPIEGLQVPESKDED
Summary of the method: as §1

LOC_OS07G06570-cb004 = tested on: LOC_OS07G06570-cb004
Summary of the method: as §1

LOC_OS07G07230-cb001 = tested on: LOC_OS07G07230-cb001
Summary of the method: as §1
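Also: purified Escherichia coli-expressed rice kinase domain construct.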

Chain of LOC_OS06G16330-cb003 (as listed by the source): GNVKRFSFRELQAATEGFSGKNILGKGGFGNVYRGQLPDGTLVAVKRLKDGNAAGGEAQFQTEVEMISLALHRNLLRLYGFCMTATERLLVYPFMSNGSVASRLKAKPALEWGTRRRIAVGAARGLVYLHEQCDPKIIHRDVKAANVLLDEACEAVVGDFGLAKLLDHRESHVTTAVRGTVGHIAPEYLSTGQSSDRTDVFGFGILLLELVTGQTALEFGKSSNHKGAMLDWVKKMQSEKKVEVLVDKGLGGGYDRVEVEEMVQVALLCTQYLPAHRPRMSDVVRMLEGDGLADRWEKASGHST

Cn1cc(-c2ccc(F)c(C(F)(F)F)c2)nc1C1CCN(c2ncnc3[nH]ncc23)CC1
thermal shift delta Tm (LOC_OS04G57630-cb004): 0.14 °C | thermal shift delta Tm (LOC_OS05G07850-cb002): 0.42 °C | thermal shift delta Tm (LOC_OS05G16824-cb004): -7.63 °C | thermal shift delta Tm (LOC_OS05G28520-cb001): 0.22 °C | thermal shift delta Tm (LOC_OS05G30820-cb001): 0.54 °C | thermal shift delta Tm (LOC_OS05G43570-cb004): 0.45 °C | thermal shift delta Tm (LOC_OS06G16330-cb003): 0.11 °C | thermal shift delta Tm (LOC_OS06G22820-cb001): 0.36 °C | thermal shift delta Tm (LOC_OS07G06570-cb004): 0.72 °C | thermal shift delta Tm (LOC_OS07G07230-cb001): 0.63 °C

CNC(=O)CN1CCC(Oc2cc3c(Nc4cccc(Cl)c4F)ncnc3cc2OC)CC1 [Sapitinib (AZD8931)]
thermal shift delta Tm (LOC_OS04G57630-cb004): 0 °C | thermal shift delta Tm (LOC_OS05G07850-cb002): 3.04 °C | thermal shift delta Tm (LOC_OS05G16824-cb004): -12 °C | thermal shift delta Tm (LOC_OS05G28520-cb001): -0.17 °C | thermal shift delta Tm (LOC_OS05G30820-cb001): 0.6 °C | thermal shift delta Tm (LOC_OS05G43570-cb004): 0.17 °C | thermal shift delta Tm (LOC_OS06G16330-cb003): 1.14 °C | thermal shift delta Tm (LOC_OS06G22820-cb001): 0.37 °C | thermal shift delta Tm (LOC_OS07G06570-cb004): 0.48 °C | thermal shift delta Tm (LOC_OS07G07230-cb001): -0.24 °C

COc1ccccc1-c1cc(Nc2cccc(CS(N)(=O)=O)c2)ncn1
thermal shift delta Tm (LOC_OS04G57630-cb004): 0.35 °C | thermal shift delta Tm (LOC_OS05G07850-cb002): 5.65 °C | thermal shift delta Tm (LOC_OS05G16824-cb004): 3.26 °C | thermal shift delta Tm (LOC_OS05G28520-cb001): 0.95 °C | thermal shift delta Tm (LOC_OS05G30820-cb001): 0.39 °C | thermal shift delta Tm (LOC_OS05G43570-cb004): 0.37 °C | thermal shift delta Tm (LOC_OS06G16330-cb003): 4.76 °C | thermal shift delta Tm (LOC_OS06G22820-cb001): 0.66 °C | thermal shift delta Tm (LOC_OS07G06570-cb004): 0.36 °C | thermal shift delta Tm (LOC_OS07G07230-cb001): -0.22 °C

CCCNC(=O)c1cn2ncnc(Nc3cc(C(=O)NC4CC4)ccc3C)c2c1C
thermal shift delta Tm (LOC_OS04G57630-cb004): 0.07 °C | thermal shift delta Tm (LOC_OS05G07850-cb002): 0.14 °C | thermal shift delta Tm (LOC_OS05G16824-cb004): -4.13 °C | thermal shift delta Tm (LOC_OS05G28520-cb001): 0.31 °C | thermal shift delta Tm (LOC_OS05G30820-cb001): 0.52 °C | thermal shift delta Tm (LOC_OS05G43570-cb004): 0.2 °C | thermal shift delta Tm (LOC_OS06G16330-cb003): -0.22 °C | thermal shift delta Tm (LOC_OS06G22820-cb001): 0.62 °C | thermal shift delta Tm (LOC_OS07G06570-cb004): 1.15 °C | thermal shift delta Tm (LOC_OS07G07230-cb001): 0.61 °C

COc1ccc([C@@H]2OC[C@H]3[C@@H]2CO[C@@H]3c2ccc(O[C@@H]3O[C@H](CO)[C@@H](O)[C@H](O)[C@H]3O)c(OC)c2)cc1OC [Forsythin]
thermal shift delta Tm (LOC_OS04G57630-cb004): -0.22 °C | thermal shift delta Tm (LOC_OS05G07850-cb002): -0.42 °C | thermal shift delta Tm (LOC_OS05G16824-cb004): -9.57 °C | thermal shift delta Tm (LOC_OS05G28520-cb001): 0.25 °C | thermal shift delta Tm (LOC_OS05G30820-cb001): -0.02 °C | thermal shift delta Tm (LOC_OS05G43570-cb004): 0.21 °C | thermal shift delta Tm (LOC_OS06G16330-cb003): -0.18 °C | thermal shift delta Tm (LOC_OS06G22820-cb001): 0.41 °C | thermal shift delta Tm (LOC_OS07G06570-cb004): 0.89 °C | thermal shift delta Tm (LOC_OS07G07230-cb001): 0.9 °C

Cc1ccc(-n2nc(C(C)(C)C)cc2NC(=O)Nc2ccc(OCCN3CCOCC3)c3ccccc23)cc1 [Doramapimod (BIRB 796)]
thermal shift delta Tm (LOC_OS04G57630-cb004): 1.36 °C | thermal shift delta Tm (LOC_OS05G07850-cb002): 1.84 °C | thermal shift delta Tm (LOC_OS05G16824-cb004): -1.73 °C | thermal shift delta Tm (LOC_OS05G28520-cb001): 0.26 °C | thermal shift delta Tm (LOC_OS05G30820-cb001): 0.82 °C | thermal shift delta Tm (LOC_OS05G43570-cb004): 0.41 °C | thermal shift delta Tm (LOC_OS06G16330-cb003): 0.15 °C | thermal shift delta Tm (LOC_OS06G22820-cb001): 0.9 °C | thermal shift delta Tm (LOC_OS07G06570-cb004): 0.71 °C | thermal shift delta Tm (LOC_OS07G07230-cb001): 0.5 °C

Cc1ccc(S(=O)(=O)/C=C/C#N)cc1
thermal shift delta Tm (LOC_OS04G57630-cb004): 2.48 °C | thermal shift delta Tm (LOC_OS05G07850-cb002): 7.56 °C | thermal shift delta Tm (LOC_OS05G16824-cb004): -14.7 °C | thermal shift delta Tm (LOC_OS05G28520-cb001): 0.54 °C | thermal shift delta Tm (LOC_OS05G30820-cb001): -0.01 °C | thermal shift delta Tm (LOC_OS05G43570-cb004): -0.14 °C | thermal shift delta Tm (LOC_OS06G16330-cb003): -0.31 °C | thermal shift delta Tm (LOC_OS06G22820-cb001): 0.01 °C | thermal shift delta Tm (LOC_OS07G06570-cb004): 1.13 °C | thermal shift delta Tm (LOC_OS07G07230-cb001): -0.21 °C

Cc1cc(N2CCOCC2)cc2[nH]c(-c3c(NC[C@@H](O)c4cccc(Cl)c4)cc[nH]c3=O)nc12
thermal shift delta Tm (LOC_OS04G57630-cb004): -0.02 °C | thermal shift delta Tm (LOC_OS05G07850-cb002): 9.39 °C | thermal shift delta Tm (LOC_OS05G16824-cb004): 5.37 °C | thermal shift delta Tm (LOC_OS05G28520-cb001): 1.06 °C | thermal shift delta Tm (LOC_OS05G30820-cb001): 0.82 °C | thermal shift delta Tm (LOC_OS05G43570-cb004): 0.65 °C | thermal shift delta Tm (LOC_OS06G16330-cb003): 4.87 °C | thermal shift delta Tm (LOC_OS06G22820-cb001): 0.56 °C | thermal shift delta Tm (LOC_OS07G06570-cb004): -0.16 °C | thermal shift delta Tm (LOC_OS07G07230-cb001): 0.74 °C

CNc1nc(Nc2cn(C(C)(C)C#N)nc2C)ncc1C(F)(F)F
thermal shift delta Tm (LOC_OS04G57630-cb004): 0.21 °C | thermal shift delta Tm (LOC_OS05G07850-cb002): 3.12 °C | thermal shift delta Tm (LOC_OS05G16824-cb004): 1.76 °C | thermal shift delta Tm (LOC_OS05G28520-cb001): 0.47 °C | thermal shift delta Tm (LOC_OS05G30820-cb001): 0.36 °C | thermal shift delta Tm (LOC_OS05G43570-cb004): 0.56 °C | thermal shift delta Tm (LOC_OS06G16330-cb003): 0.81 °C | thermal shift delta Tm (LOC_OS06G22820-cb001): 0.4 °C | thermal shift delta Tm (LOC_OS07G06570-cb004): 0.68 °C | thermal shift delta Tm (LOC_OS07G07230-cb001): -0.13 °C
